Experimental findings from publication PMC7862700, “An all-to-all approach to the identification of sequence-specific readers for epigenetic DNA modifications on cytosine” are described below.

Common to all, as to assay: DAPPL (digital affinity profiling via proximity ligation, sequencing); 10 mM Tris-HCl pH 7.5, 50 mM NaCl, 1 mM DTT, 4% glycerol, room temperature, 30 min; GST-TFs on glutathione beads, 16-mer random dsDNA library, 0.1% formaldehyde crosslink after washing; high values mean tight binding
Assay [1] addresses T1, FLI1 (Homo sapiens, UniProt Q01543 1-452).
T1 sequence: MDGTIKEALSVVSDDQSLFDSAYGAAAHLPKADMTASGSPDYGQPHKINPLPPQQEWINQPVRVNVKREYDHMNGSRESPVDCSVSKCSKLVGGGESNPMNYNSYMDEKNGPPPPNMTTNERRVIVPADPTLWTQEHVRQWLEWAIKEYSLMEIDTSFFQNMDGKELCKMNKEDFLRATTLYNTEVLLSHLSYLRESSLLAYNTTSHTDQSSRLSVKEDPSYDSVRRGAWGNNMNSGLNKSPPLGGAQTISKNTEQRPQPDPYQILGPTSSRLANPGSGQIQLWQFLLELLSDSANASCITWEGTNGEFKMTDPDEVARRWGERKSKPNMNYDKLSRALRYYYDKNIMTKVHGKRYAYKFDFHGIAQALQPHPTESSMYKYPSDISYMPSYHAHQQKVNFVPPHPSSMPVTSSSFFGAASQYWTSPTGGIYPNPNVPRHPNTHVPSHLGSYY
The note with it: protein: recombinant; tags: N-terminal GST; dsDNA, one strand shown. In short, it runs like this: (§1)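 In yeast, human transcription factors were expressed with a GST fusion, then pulled down on glutathione beads and given DNA barcodes. Pooled with a tag-only sample, they were exposed to 200 nmole of a 16-mer random double-stranded DNA library (Tris/NaCl/DTT/glycerol buffer, room temperature, 30 min), washed, crosslinked with 0.1% formaldehyde, proximity-ligated using BsaI/T4 ligase for 1 h at 37 °C, PCR-amplified and read on an Illumina NextSeq500. Each hexamer's frequency of reads for a factor, divided by the matching frequency for the tag-only sample, gives the binding signal.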

Assay [2] deals with T2, ELK1 (Homo sapiens, UniProt P19419 1-428).
T2 sequence: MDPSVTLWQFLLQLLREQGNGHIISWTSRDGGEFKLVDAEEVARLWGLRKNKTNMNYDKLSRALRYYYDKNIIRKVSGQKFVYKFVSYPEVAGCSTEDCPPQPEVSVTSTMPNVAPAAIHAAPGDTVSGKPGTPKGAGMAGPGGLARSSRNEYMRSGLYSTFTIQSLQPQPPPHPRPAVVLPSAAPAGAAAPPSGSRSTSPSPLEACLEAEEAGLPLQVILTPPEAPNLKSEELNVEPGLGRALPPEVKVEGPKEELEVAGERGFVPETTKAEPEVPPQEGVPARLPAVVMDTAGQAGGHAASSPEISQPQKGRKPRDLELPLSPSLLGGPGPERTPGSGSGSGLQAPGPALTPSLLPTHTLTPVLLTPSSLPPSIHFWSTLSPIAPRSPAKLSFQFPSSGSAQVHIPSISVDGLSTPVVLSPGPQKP
Particulars: protein: recombinant; tags: N-terminal GST; dsDNA, one strand shown. In short, it runs like this:
as §1

Assay [3] has as its target T3, GABPA (Homo sapiens, UniProt Q06546 1-454).
T3 sequence: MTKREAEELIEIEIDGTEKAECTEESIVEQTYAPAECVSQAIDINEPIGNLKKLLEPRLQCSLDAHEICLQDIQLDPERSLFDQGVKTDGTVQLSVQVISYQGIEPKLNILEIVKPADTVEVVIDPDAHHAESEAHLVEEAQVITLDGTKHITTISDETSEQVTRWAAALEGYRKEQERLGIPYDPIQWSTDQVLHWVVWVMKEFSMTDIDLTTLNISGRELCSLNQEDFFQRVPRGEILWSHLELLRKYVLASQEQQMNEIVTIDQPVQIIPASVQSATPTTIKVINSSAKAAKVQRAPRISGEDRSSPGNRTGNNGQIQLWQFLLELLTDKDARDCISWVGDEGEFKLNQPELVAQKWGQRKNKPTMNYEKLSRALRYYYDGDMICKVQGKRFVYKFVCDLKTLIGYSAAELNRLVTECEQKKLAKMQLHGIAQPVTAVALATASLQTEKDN
The note with it: protein: recombinant; tags: N-terminal GST; dsDNA, one strand shown. In short, it runs like this:
as §1

For assay [4], the target named is T4, ERG (Homo sapiens, UniProt P11308 1-479).
T4 sequence: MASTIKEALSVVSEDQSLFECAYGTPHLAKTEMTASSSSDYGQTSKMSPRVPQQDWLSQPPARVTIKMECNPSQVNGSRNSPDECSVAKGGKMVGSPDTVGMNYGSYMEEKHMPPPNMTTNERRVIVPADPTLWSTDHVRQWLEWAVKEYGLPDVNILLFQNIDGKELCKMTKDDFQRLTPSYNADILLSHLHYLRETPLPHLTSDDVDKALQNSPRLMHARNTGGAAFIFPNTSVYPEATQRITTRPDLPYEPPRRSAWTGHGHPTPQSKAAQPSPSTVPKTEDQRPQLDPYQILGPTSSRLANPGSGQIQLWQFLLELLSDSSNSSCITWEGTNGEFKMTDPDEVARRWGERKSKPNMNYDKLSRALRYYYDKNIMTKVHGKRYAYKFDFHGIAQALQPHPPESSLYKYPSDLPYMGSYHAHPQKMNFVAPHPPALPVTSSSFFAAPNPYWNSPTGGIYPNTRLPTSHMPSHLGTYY
Particulars: protein: recombinant; tags: N-terminal GST; dsDNA, one strand shown. In short, it runs like this:
as §1

The target in assay [5] is ELF1 (Homo sapiens, UniProt P32519 1-619). Particulars: protein: recombinant; tags: N-terminal GST; dsDNA, one strand shown. In short, it runs like this:
as §1

Assay [6] deals with T5, EHF (Homo sapiens, UniProt Q9NZC4 1-300).
T5 sequence: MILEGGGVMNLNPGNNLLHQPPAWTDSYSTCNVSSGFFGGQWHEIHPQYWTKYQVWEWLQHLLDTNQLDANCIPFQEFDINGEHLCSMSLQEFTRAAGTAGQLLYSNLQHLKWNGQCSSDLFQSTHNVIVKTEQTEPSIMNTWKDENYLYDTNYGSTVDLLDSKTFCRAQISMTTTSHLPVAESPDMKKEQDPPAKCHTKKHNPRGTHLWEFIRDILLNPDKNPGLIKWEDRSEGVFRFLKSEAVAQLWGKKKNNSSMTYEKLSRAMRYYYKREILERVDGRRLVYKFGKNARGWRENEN
Particulars: protein: recombinant; tags: N-terminal GST; dsDNA, one strand shown. The gist of the method:
as §1

Assay [7] deals with SPI1 (Homo sapiens, UniProt P17947 1-270). The note with it: protein: recombinant; tags: N-terminal GST; dsDNA, one strand shown. The gist of the method:
as §1

Assay [8] addresses SPIB (Homo sapiens, UniProt Q01892 1-262). The note with it: protein: recombinant; tags: N-terminal GST; dsDNA, one strand shown. The gist of the method:
as §1

Assay [9] addresses T6, ELK3 (Homo sapiens, UniProt P41970 1-407).
T6 sequence: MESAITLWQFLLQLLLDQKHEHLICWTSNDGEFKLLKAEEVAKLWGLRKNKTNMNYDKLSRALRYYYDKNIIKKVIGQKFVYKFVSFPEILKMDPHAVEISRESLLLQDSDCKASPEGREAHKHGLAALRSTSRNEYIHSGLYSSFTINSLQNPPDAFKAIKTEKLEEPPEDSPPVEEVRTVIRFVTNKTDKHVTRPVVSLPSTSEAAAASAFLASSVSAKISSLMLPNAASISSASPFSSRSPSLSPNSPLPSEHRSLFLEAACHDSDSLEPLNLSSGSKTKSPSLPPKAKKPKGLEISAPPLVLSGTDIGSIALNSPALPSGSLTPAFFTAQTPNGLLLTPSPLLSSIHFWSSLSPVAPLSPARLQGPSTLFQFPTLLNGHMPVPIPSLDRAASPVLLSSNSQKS
The note with it: protein: recombinant; tags: N-terminal GST; dsDNA, one strand shown. The gist of the method: as §1

Assay [10] has as its target T7, FEV (Homo sapiens, UniProt Q99581 1-238).
T7 sequence: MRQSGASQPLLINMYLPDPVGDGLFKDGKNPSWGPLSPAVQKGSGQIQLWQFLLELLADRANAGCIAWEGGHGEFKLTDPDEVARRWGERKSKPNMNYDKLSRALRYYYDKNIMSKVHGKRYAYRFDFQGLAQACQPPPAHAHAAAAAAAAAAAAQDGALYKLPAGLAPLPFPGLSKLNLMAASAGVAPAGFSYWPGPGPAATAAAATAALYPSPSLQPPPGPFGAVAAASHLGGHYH
Particulars: protein: recombinant; tags: N-terminal GST; dsDNA, one strand shown. In short, it runs like this:
as §1

The target in assay [11] is ETV5 (Homo sapiens, UniProt P41161 1-510). The note with it: protein: recombinant; tags: N-terminal GST; dsDNA, one strand shown. In short, it runs like this: as §1
Sequence of ETV5 (P41161 whole entry): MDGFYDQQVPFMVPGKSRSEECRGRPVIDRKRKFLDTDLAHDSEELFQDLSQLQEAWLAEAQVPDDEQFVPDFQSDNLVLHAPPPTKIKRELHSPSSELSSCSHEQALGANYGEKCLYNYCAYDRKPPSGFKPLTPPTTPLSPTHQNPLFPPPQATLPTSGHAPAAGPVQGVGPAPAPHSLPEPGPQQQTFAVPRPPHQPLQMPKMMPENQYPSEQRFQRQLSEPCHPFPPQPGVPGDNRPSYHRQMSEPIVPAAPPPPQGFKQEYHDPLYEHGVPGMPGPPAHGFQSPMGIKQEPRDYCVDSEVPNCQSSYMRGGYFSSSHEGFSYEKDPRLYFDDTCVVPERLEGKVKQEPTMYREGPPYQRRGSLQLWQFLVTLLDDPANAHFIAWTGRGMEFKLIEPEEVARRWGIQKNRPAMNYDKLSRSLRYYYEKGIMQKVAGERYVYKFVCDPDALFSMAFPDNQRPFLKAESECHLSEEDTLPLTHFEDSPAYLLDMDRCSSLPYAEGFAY
Assay [12] addresses HSF1 (Homo sapiens, UniProt Q00613 1-529). Particulars: protein: recombinant; tags: N-terminal GST; chain copies: 3; dsDNA, one strand shown. In short, it runs like this: as §1
The target of assay [13] is T8, SPIC (Homo sapiens, UniProt Q8N5J4 1-248).
T8 sequence: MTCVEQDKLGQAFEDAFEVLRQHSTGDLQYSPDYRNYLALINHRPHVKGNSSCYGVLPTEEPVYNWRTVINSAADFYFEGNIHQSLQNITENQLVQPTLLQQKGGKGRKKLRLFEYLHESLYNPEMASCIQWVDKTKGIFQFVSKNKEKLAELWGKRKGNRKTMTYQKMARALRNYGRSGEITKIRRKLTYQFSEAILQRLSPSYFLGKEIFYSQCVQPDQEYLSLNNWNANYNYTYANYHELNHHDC
The note with it: protein: recombinant; tags: N-terminal GST; dsDNA, one strand shown. The gist of the method: as §1

For assay [14], the target named is ELF4 (Homo sapiens, UniProt Q99607 1-663). The note with it: protein: recombinant; tags: N-terminal GST; dsDNA, one strand shown. The gist of the method:
as §1

Assay [15] deals with T9, ELK4 (Homo sapiens, UniProt P28324-2 1-405).
T9 sequence: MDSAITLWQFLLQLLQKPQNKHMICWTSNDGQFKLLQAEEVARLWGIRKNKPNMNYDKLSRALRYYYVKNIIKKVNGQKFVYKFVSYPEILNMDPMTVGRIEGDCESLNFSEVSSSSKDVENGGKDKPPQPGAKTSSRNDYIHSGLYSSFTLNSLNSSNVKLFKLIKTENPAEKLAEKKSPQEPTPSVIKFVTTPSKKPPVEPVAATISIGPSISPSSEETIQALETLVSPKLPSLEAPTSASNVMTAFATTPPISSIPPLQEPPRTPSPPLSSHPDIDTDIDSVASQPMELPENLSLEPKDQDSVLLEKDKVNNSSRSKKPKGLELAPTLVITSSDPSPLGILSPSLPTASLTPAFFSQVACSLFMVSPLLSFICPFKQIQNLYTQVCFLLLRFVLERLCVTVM
The note with it: protein: recombinant; tags: N-terminal GST; dsDNA, one strand shown. The gist of the method: as §1

Assay [16] concerns the target T10, ETV2 (Homo sapiens, UniProt O00321 1-342).
T10 sequence: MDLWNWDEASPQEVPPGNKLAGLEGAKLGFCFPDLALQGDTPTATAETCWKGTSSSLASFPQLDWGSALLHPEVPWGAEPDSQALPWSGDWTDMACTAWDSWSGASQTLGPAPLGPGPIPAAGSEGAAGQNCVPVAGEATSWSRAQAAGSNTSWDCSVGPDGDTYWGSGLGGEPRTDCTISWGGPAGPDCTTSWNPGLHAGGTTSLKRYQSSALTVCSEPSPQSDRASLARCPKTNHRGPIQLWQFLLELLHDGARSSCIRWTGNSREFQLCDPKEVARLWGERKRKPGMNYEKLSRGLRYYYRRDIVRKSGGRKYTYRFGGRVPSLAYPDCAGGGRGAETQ
The note with it: protein: recombinant; tags: N-terminal GST; dsDNA, one strand shown. The gist of the method:
as §1

The target in assay [17] is T11, ELF3 (Homo sapiens, UniProt P78545 1-371).
T11 sequence: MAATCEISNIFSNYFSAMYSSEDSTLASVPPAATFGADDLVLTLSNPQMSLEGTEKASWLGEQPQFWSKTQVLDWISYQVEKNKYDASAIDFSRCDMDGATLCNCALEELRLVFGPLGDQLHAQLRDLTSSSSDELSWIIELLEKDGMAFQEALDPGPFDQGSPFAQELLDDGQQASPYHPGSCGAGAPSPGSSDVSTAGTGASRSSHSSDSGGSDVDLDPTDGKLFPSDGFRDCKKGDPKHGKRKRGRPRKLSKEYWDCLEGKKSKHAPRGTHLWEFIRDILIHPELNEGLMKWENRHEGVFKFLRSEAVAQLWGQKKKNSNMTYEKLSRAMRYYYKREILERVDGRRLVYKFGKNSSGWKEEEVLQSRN
Particulars: protein: recombinant; tags: N-terminal GST; dsDNA, one strand shown. The gist of the method: as §1

Assay [18] has as its target CRX (Homo sapiens, UniProt O43186 1-299). The note with it: protein: recombinant; tags: N-terminal GST; dsDNA, one strand shown. The gist of the method:
as §1

Assay [19] has as its target ETV1 (Homo sapiens, UniProt P50549 1-477). Particulars: protein: recombinant; tags: N-terminal GST; dsDNA, one strand shown. In short, it runs like this:
as §1

Sequence of CRX (O43186 whole entry): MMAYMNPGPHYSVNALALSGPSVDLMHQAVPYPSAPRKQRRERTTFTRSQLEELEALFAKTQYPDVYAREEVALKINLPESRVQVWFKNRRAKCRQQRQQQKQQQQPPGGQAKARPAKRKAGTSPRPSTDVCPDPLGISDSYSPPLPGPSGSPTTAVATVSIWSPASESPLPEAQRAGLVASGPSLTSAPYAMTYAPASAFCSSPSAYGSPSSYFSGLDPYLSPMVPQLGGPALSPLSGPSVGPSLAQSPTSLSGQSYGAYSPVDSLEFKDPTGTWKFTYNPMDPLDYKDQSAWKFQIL
Sequence of ELF4 (Q99607 whole entry): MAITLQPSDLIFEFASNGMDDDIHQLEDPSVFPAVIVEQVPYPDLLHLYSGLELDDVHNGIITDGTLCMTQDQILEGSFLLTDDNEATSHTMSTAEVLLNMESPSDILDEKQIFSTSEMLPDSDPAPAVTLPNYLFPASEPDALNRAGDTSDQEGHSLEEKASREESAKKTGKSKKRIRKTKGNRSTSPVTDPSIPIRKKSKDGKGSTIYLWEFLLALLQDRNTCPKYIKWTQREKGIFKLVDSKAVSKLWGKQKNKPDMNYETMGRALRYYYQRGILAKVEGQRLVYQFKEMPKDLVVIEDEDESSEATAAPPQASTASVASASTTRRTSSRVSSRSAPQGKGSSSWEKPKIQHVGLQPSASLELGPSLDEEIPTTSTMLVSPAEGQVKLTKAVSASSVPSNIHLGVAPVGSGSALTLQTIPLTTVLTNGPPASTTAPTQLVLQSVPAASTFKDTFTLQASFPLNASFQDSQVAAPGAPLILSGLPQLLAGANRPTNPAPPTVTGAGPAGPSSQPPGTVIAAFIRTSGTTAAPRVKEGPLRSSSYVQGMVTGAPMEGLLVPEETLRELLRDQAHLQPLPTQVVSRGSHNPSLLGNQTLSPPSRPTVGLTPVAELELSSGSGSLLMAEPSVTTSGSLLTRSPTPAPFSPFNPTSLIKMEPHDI
Sequence of ETV1 (P50549 whole entry): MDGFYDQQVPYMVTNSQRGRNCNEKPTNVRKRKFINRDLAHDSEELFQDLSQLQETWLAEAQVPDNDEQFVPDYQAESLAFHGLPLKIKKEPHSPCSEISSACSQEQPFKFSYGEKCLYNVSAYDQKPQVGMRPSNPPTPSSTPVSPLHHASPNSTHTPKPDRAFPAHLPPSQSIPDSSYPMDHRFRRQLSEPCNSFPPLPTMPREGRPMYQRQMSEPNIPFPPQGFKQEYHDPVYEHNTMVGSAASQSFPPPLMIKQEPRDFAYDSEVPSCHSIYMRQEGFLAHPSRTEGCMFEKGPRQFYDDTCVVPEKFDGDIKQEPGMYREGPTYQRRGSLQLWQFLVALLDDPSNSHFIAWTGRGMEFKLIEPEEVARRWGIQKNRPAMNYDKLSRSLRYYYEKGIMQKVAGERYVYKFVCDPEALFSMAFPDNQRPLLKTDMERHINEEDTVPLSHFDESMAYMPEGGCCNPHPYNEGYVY
Sequence of HSF1 (Q00613 whole entry): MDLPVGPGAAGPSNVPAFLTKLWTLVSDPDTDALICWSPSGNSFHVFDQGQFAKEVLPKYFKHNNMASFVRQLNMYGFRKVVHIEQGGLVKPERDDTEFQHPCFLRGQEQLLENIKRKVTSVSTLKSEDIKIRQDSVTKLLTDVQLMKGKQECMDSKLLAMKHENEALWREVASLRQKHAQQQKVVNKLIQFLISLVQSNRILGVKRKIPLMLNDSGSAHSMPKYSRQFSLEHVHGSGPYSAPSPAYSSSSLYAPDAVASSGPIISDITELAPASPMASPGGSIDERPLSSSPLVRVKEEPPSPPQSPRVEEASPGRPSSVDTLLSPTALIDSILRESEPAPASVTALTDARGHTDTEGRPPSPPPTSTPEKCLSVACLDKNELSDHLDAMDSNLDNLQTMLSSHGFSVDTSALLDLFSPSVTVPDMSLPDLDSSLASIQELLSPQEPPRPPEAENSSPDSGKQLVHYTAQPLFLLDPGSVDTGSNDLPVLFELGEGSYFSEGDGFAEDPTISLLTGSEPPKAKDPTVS
Sequence of SPIB (Q01892 whole entry): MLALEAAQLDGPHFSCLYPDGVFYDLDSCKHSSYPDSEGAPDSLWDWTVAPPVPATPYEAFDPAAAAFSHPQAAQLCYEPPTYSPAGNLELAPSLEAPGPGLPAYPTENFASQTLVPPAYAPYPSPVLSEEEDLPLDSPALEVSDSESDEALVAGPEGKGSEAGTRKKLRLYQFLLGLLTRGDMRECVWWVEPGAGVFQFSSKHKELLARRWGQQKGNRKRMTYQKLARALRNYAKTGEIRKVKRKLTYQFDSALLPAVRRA
Sequence of ELF1 (P32519 whole entry): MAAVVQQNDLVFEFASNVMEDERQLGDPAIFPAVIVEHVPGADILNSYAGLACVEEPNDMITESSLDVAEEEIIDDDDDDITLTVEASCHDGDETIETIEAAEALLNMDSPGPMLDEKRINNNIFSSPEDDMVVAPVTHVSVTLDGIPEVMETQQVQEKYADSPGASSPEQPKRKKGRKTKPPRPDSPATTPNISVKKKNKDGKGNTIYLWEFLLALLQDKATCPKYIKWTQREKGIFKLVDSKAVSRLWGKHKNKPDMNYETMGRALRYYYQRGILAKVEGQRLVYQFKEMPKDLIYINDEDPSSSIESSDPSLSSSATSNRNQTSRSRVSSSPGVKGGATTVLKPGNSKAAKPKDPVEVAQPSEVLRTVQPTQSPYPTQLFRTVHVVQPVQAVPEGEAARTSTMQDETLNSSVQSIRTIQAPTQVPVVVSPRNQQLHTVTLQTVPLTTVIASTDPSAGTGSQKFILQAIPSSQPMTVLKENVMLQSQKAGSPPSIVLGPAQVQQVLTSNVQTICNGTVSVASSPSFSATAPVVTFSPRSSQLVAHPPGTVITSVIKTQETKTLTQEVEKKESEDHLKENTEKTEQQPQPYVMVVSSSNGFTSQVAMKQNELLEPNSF

As for CTCTCC, the binding signal was 1.35 fold enrichment (6-mer frequency, TF over GST control) in assay [1]; 1.33 fold enrichment (6-mer frequency, TF over GST control) in [2]; 1.37 fold enrichment (6-mer frequency, TF over GST control) in assay [3]; 1.22 fold enrichment (6-mer frequency, TF over GST control) in [4]; 1.4 fold enrichment (6-mer frequency, TF over GST control) in assay [5]; 1.34 fold enrichment (6-mer frequency, TF over GST control) in assay [6]. Moreover, the binding signal in assay [7] was 1.41 fold enrichment (6-mer frequency, TF over GST control); in assay [8], 1.35 fold enrichment (6-mer frequency, TF over GST control); in assay [9] it was 1.37 fold enrichment (6-mer frequency, TF over GST control); in [10] it was 1.32 fold enrichment (6-mer frequency, TF over GST control); in [11], 1.24 fold enrichment (6-mer frequency, TF over GST control); in assay [12], 1.32 fold enrichment (6-mer frequency, TF over GST control). In addition, the binding signal in [13] was 1.41 fold enrichment (6-mer frequency, TF over GST control); in assay [14], 1.5 fold enrichment (6-mer frequency, TF over GST control); in [15], 1.37 fold enrichment (6-mer frequency, TF over GST control); in assay [16] it was 1.32 fold enrichment (6-mer frequency, TF over GST control); in assay [17], 1.6 fold enrichment (6-mer frequency, TF over GST control); in assay [18] it was 1.15 fold enrichment (6-mer frequency, TF over GST control). Further, in [19], the binding signal is 1.42 fold enrichment (6-mer frequency, TF over GST control).
